Experimental data published in PubChem BioAssay AID1159580 (chemical genetic matrix, 2015).
The whole screen tested about 5,500 compounds, of which about 2,000 (36%) were called active. About 18% were inconclusive and are not listed. Cut-off read from the data, not from the text of the source: active = normalized growth mostly below about 0.91 (no sharp cut-off); inconclusive = no clear call, values can overlap the other calls; inactive = mostly above about 0.92. The list shows a part of the results.

Test: chemical genetic growth profiling, strain panel (AID 1159580);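 note: tested at 20 µM; growth read once vehicle control cultures reached saturation at 30 °C; 1 = growth at the plate median or of vehicle wells; lower values mean less growth of the strain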
Settings: growth OD

Measured: normalized growth

CC(C)(C)c1cc(C(C)(C)C)n(-c2ccc(N=Cc3cc(Br)cc(Br)c3O)cc2)n1
active: S. cerevisiae deletion strains, locus YAL013W, strain DEP1, hits give low values 0.157 | S. cerevisiae deletion strains, locus YBR229C, strain ROT2, hits give low values 0.204 | S. cerevisiae deletion strains, locus YCL061C, strain MRC1, hits give low values 0.194 | S. cerevisiae deletion strains, locus YDL101C, strain DUN1, hits give low values 0.193 | S. cerevisiae deletion strains, locus YDR150W, strain NUM1, hits give low values 0.355 | S. cerevisiae deletion strains, locus YEL061C, strain CIN8, hits give low values 0.152 | S. cerevisiae deletion strains, locus YGR078C, strain PAC10, hits give low values 0.0895 | S. cerevisiae deletion strains, locus YHR030C, strain SLT2, hits give low values 0.103 | S. cerevisiae deletion strains, locus YHR087W, strain rtc3, hits give low values 0.101 | S. cerevisiae deletion strains, locus YJR043C, strain POL32, hits give low values 0.357 | S. cerevisiae deletion strains, locus YJR075W, strain HOC1, hits give low values 0.119 | S. cerevisiae deletion strains, locus YKL190W, strain CNB1, hits give low values 0.187 | S. cerevisiae deletion strains, locus YLR039C, strain RIC1, hits give low values 0.074 | S. cerevisiae deletion strains, locus YLR058C, strain SHM2 (second series), hits give low values 0.318 | S. cerevisiae deletion strains, locus YLR085C, strain ARP6, hits give low values 0.12 | S. cerevisiae deletion strains, locus YLR262C, strain YPT6, hits give low values 0.0868 | S. cerevisiae deletion strains, locus YML094W, strain GIM5, hits give low values 0.209 | S. cerevisiae deletion strains, locus YMR219W, strain ESC1, hits give low values 0.219 | S. cerevisiae deletion strains, locus YMR263W, strain SAP30, hits give low values 0.163 | S. cerevisiae deletion strains, locus YNL153C, strain GIM3, hits give low values 0.267 | S. cerevisiae deletion strains, locus YNL298W, strain CLA4 (second series), hits give low values 0.174 | S. cerevisiae deletion strains, locus YNL322C, strain KRE1, hits give low values 0.679 | S. cerevisiae deletion strains, locus YNR030W, strain Alg12, hits give low values 0.468 | S. cerevisiae deletion strains, locus YPL055C, strain LGE1, hits give low values 0.172 | S. cerevisiae deletion strains, locus YPL241C, strain CIN2, hits give low values 0.64 | S. cerevisiae deletion strains, locus YPR135W, strain CTF4, hits give low values 0.276 | S. cerevisiae strains, strain wild type, hits give low values 0.141
